Source: PubChem BioAssay (NCI)
About 83,000 compounds went through this panel and 20% of them were active in at least one assay; those are over-represented in the sample as a whole.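 Cells were grown in 96-well plates and exposed to the test compound at a single concentration for 48 hours; results are reported as percent growth, with values below 10 considered active.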 Unmarked numbers belong to inactive results. Active and inactive are the calls of the source.

What follows are molecules tested on HCT-15 colon (assay: NCI-60 one-dose screen, 48 h (100 = growth as untreated, 0 = no growth, -100 = all killed)). Details: 10 µM.

Structure (SMILES) | growth
O=C(O)c1ccccc1NCc1ccco1 | 108%
C/C(=C\c1cc(Cl)ccc1OCC(=O)O)[N+](=O)[O-] | 101%
CSC[C@H](NC(=O)COc1cccc2cnccc12)C(=O)NC(Cc1ccccc1)C(O)C(=O)N1CSC[C@H]1C(=O)NC(C)(C)C (some centres not stated) | 96.3%
COC1=CC(=O)c2nc(Cl)ccc2C1=O | 100%
N#Cc1ccc(NC(=O)Nc2cccc(C#N)c2)cc1 | 67.4%
CC(C)=C(NC(=O)c1ccccc1)C(=O)O | 104%
Cc1cc2nc(CC(=O)c3cccc([N+](=O)[O-])c3)c(=O)[nH]c2cc1C | 77%
COc1cc(C(=O)N/N=C/c2cccc([N+](=O)[O-])c2)cc(OC)c1OC | 52.1%
CN(C)C(C)(C)CC(C)(C)C | 100%
O=c1cc(-c2ccccc2)[nH]c2c1CCCC2 | 25%
CC1(c2ccccc2)NC(=O)NC1=O (configuration not stated) | 110%
CCCNC(=O)c1ccc(S(N)(=O)=O)cc1 | 110%
COC(=O)c1[nH]c(=O)c(C#N)c(C(=O)OC)c1C(=O)c1ccccc1 | 98.1%
O=C(O)[C@@H]1[C@H]2C[C@H]3c4[nH]c5ccccc5c4CCN3C[C@@H]2CC[C@@H]1O | 106%
CC1(O)OC(COc2ccc(Cl)cc2)COC1O (configuration not stated) | 103%
CNc1nc(NC)c2cn[nH]c2n1 | 101%
CC(C)=NNc1ccc([N+](=O)[O-])cc1[N+](=O)[O-] | 62.3%
CC(=O)CC(=O)N(C)C | 95.1%
COc1cc(OC)c2ccc(=O)oc2c1 | 96.4%
Cc1ccc(/C=C2\SC(=S)N(c3ccc(F)cc3)C2=O)o1 | 88.1%
O=C(NCCNC(=O)c1ccc(Cl)cc1Cl)c1ccc(Cl)cc1Cl | 106%
CC1C(=O)c2ccccc2CC1C(=O)O (configuration not stated) | 115%
CCCCC(O)c1ccccc1 (configuration not stated) | 102%
Nc1nc(OCc2ccccc2)c2[nH]cnc2n1 | 63.7%
COc1cc(/C=C/C(=O)c2ccccc2)cc(OC)c1OC | 31.4%
O=[N+]([O-])c1ccc(-c2noc(-c3cccs3)n2)cc1 | 84%
CC(=O)OCC1OC(OC2=C(CC=C(C)C)C(=O)c3ccccc3C2=O)C(OC(C)=O)C(OC(C)=O)C1OC(C)=O (configuration not stated) | 12.2%
[O-][N+](=Nc1cccc(Cl)c1)c1cccc(Cl)c1 | 78.1%
COc1ccc(-c2cc3c(nn2)-c2ccccc2C3=O)cc1 | 36.7%

What follows are molecules tested on HT29 colon in the same assay as above. Details: 10 µM.

Structure (SMILES) | growth
CCOC(=O)CCCC(=O)OCC | 110%
CCCCOC(OCCCC)c1ccccc1 | 102%
Nc1ccc(N=Nc2ccc(S(=O)(=O)O)cc2)c2ccccc12 | 107%
c1ccc(Sc2ccccc2)cc1 | 102%
COc1ccc2c(NCCCCCCCCNc3c4ccccc4nc4cc(OC)ccc34)c3ccccc3nc2c1 | -100% (active)
Cc1nc2ccccc2c2nnc(SCC(=O)N(Cc3ccccc3)c3ccccc3)n12 | 96.1%
O=S(=O)(O)c1ccc(O)c2ccccc12 | 110%
O=C1Cc2ccccc2C(=O)O1 | 109%
Cc1c(C(=O)O)c(=O)n(-c2ccccc2)n1C | 112%
CCCCC/C=N/Nc1nc(C)cc(=O)[nH]1 | 105%

Each molecule was assayed on SNB-75 CNS in the same assay as above. Details: 10 µM.

Structure (SMILES) | growth
C/C(=C\c1cc(Cl)ccc1OCC(=O)O)[N+](=O)[O-] | 112%
CSC[C@H](NC(=O)COc1cccc2cnccc12)C(=O)NC(Cc1ccccc1)C(O)C(=O)N1CSC[C@H]1C(=O)NC(C)(C)C (some centres not stated) | -20.5% (active)
COC1=CC(=O)c2nc(Cl)ccc2C1=O | 48.6%
CCOC(=O)CCCC(=O)OCC | 87.8%
N#Cc1ccc(NC(=O)Nc2cccc(C#N)c2)cc1 | 97.8%
CC(C)=C(NC(=O)c1ccccc1)C(=O)O | 108%
Cc1cc2nc(CC(=O)c3cccc([N+](=O)[O-])c3)c(=O)[nH]c2cc1C | 96.1%
COc1cc(C(=O)N/N=C/c2cccc([N+](=O)[O-])c2)cc(OC)c1OC | 29.5%
O=c1cc(-c2ccccc2)[nH]c2c1CCCC2 | -7.33% (active)
CCCNC(=O)c1ccc(S(N)(=O)=O)cc1 | 72.6%
COC(=O)c1[nH]c(=O)c(C#N)c(C(=O)OC)c1C(=O)c1ccccc1 | 85.6%
O=C(O)[C@@H]1[C@H]2C[C@H]3c4[nH]c5ccccc5c4CCN3C[C@@H]2CC[C@@H]1O | 88.4%
CCCCOC(OCCCC)c1ccccc1 | 88.9%
CC1(O)OC(COc2ccc(Cl)cc2)COC1O (configuration not stated) | 112%
CNc1nc(NC)c2cn[nH]c2n1 | 91.1%
CC(=O)CC(=O)N(C)C | 80.1%
Nc1ccc(N=Nc2ccc(S(=O)(=O)O)cc2)c2ccccc12 | 81.6%

Structure (SMILES) | growth
COc1cc(OC)c2ccc(=O)oc2c1 | 85.3%
c1ccc(Sc2ccccc2)cc1 | 99.7%
Cc1ccc(/C=C2\SC(=S)N(c3ccc(F)cc3)C2=O)o1 | 24.7%
COc1ccc2c(NCCCCCCCCNc3c4ccccc4nc4cc(OC)ccc34)c3ccccc3nc2c1 | -100% (active)
O=C(NCCNC(=O)c1ccc(Cl)cc1Cl)c1ccc(Cl)cc1Cl | 102%
CC1C(=O)c2ccccc2CC1C(=O)O (configuration not stated) | 82.2%
Cc1nc2ccccc2c2nnc(SCC(=O)N(Cc3ccccc3)c3ccccc3)n12 | 90.4%
CCCCC(O)c1ccccc1 (configuration not stated) | 92.2%
O=S(=O)(O)c1ccc(O)c2ccccc12 | 88.1%
O=C1Cc2ccccc2C(=O)O1 | 95.8%
Nc1nc(OCc2ccccc2)c2[nH]cnc2n1 | 8.69% (active)
Cc1c(C(=O)O)c(=O)n(-c2ccccc2)n1C | 109%
COc1cc(/C=C/C(=O)c2ccccc2)cc(OC)c1OC | 71.2%
O=[N+]([O-])c1ccc(-c2noc(-c3cccs3)n2)cc1 | 83.2%
CCCCC/C=N/Nc1nc(C)cc(=O)[nH]1 | 99.2%
COc1ccc(-c2cc3c(nn2)-c2ccccc2C3=O)cc1 | -4.76% (active)
